{"source": "PubChem BioAssay (NCI)", "note": "Several values for one entry are separate records, joined by “and”; a condition that tells them apart may be missing. Identical values can stand only once. Compounds without any hit were thinned out: in the full panel of roughly 83,000, 20% have a hit.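 Plates (96-well) were seeded with cells, treated with compound at one concentration, and incubated for 48 hours before percent growth was determined.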 Activity calls are given as the source filed them. *1 amine or outer side, *2 acyl side, *3 side chain or, on linkers, in order; H or OH if unused. Where a SMILES comes first, the peptide text is derived from it. Bridges are numbered along the chain shown (N, C = ends). Roman numbers before positions name the chains, in order. [ ]: non-standard residue; d: D form. ξ: configuration not given here. Actinocin(1to9) = Cc1c2oc3c(C)ccc(C(=O)[*:2])c3nc-2c(C(=O)[*:1])c(N)c1=O; NMeV = CN[CH](C(=O)O)C(C)C; ξD = NC(CC(=O)O)C(=O)O; Sar = CNCC(=O)O"}
{"test_system": "TK-10 renal", "assay": "NCI-60 one-dose screen, 48 h (100 = growth as untreated, 0 = no growth, -100 = all killed)", "settings": "10 µM unless noted", "procedure": "Growth inhibition of the TK-10 human tumor cell line is measured as a screen for anti-cancer activity. Cells are grown in 96 well plates and exposed to the test compound for 48 hours. Compounds are tested at a single concentration, which is 10^-5 M for most compounds. The reported endpoint is percent growth (GI% or GIPRCNT), where numbers from 0 - 100% represent growth inhibition, and numbers from -100% - 0 represent cell death. For example, a value of 40 represents 60% growth inhibition. A value of 0 means no net growth occurred over the course of the experiment. A value of -40 indicates 40% of cells at the beginning of the experiment died by the end of the experiment. A value of -100 means all cells are dead at the end of the experiment.\nNCI-60 Human Tumor Cell Lines Screen was performed using the standard one-dose NCI protocol, which is described in more detail at https://dtp.cancer.gov/discovery_development/nci-60/default.htm.\nCompounds with GIPRCNT values below 10 were considered active. Activity score was based on GIPRCNT using the following formula: […]\nScore is 0 for GIPRCNT values of 100 or above, 50 for GIPRCNT values of 0, and 100 for GIPRCNT values of -100."}
{"smiles": "Oc1ccc2c(c1)CCc1ccccc1-2", "growth": "100% (inactive)"}
{"smiles": "Clc1ccc(Cc2nc3ccccc3s2)cc1", "growth": "119% (inactive)"}
{"smiles": "O=C1/C(=C\\c2ccc([N+](=O)[O-])cc2)CS(=O)(=O)C/C1=C/c1ccc([N+](=O)[O-])cc1", "growth": "-99% (active)"}
{"smiles": "CCC1CCCCN1C(=S)N/N=C(\\C)c1ccccn1", "note": "(stereo not given)", "growth": "19.7% (inactive)"}
{"smiles": "O=[N+]([O-])c1ccc(N2CCN(Cc3ccccc3)CC2)c2c1no[n+]2[O-]", "growth": "-15.7% (active)"}
{"smiles": "CCC(C)C1NC(=O)C(NC(=O)c2c3nc4c(C(=O)NC5C(=O)NC(C(C)CC)C(=O)N6CCCC6C(=O)N(C)CC(=O)N(C)C(C(C)C)C(=O)OC5C)ccc(C)c4oc-3c(C)c(=O)c2N)C(C)OC(=O)C(C(C)C)N(C)C(=O)CN(C)C(=O)C2CCCN2C1=O", "note": "(stereo not given) (I: TIP[Sar][NMeV] / II: TIP[Sar][NMeV]; ester I:1-I:C, II:1-II:C; linker I:N-II:N via Actinocin(1to9); configuration not given here)", "growth": "3.49% (active)"}
{"smiles": "CC(=O)Nc1ccc(C(=O)CCl)cc1", "growth": "43.8% (inactive)"}
{"smiles": "CC1=CC[C@@H]2[C@@H](CC[C@@]2(C)O)C(C)(C)[C@H]1CC[C@@H]1[C@@]2(C)CC[C@@H](O)C(C)(C)O[C@@H]2CC[C@]1(C)O", "growth": "12.5% [100 µM] (inactive) and -92.2% [100 µM] (active)"}
{"smiles": "COC(=O)c1nc(=S)[nH]c(C(=O)OC)c1C(=O)c1ccc(Cl)c(Cl)c1", "growth": "106% (inactive)"}
{"smiles": "CCN1/C(=C/C(C)=C/c2sc3ccc4ccccc4c3[n+]2CC)Sc2ccc3ccccc3c21", "growth": "-97.3% (active)"}
{"smiles": "O=C1C=CC(=O)N1c1ccccc1", "growth": "105% (inactive)"}
{"smiles": "COc1ccc(C(OCC2OC(n3ccc(NC(=O)c4ccccc4)nc3=O)C(O)C2O)(c2ccccc2)c2ccccc2)cc1", "note": "(stereo not given)", "growth": "81.5% (inactive)"}
{"smiles": "COc1cccc2c1C(=O)c1c(O)c3c(c(O)c1C2=O)C[C@@](O)(C(=O)CO)C[C@@H]3OC1CC(OC(C)=O)C(OC(C)=O)C(C)O1", "note": "(stereo not given in full)", "growth": "-36.3% (active)"}
{"smiles": "Cc1cc(C)c(C#N)c(Sc2nc(C)c([N+](=O)[O-])c(C)c2C#N)n1", "growth": "75.2% (inactive)"}
{"smiles": "S=C1NC2=C(COc3ccccc32)C(c2ccc(Cl)cc2)N1", "note": "(stereo not given)", "growth": "-3.55% [100 µM] (active) and -100% [100 µM] (active)"}
{"smiles": "N=C(N)Sc1cccc[n+]1[O-]", "growth": "86.2% (inactive)"}
{"smiles": "O=C(CCl)N(c1ccccc1)c1ccccc1", "growth": "105% (inactive)"}
{"smiles": "O=[N+]([O-])c1ccc(C2N(Cc3ccc(Cl)cc3)CCN2Cc2ccc(Cl)cc2)cc1", "growth": "80.5% (inactive)"}
{"smiles": "CCCCCCN(CCCCCC)CCCNc1nccc2ccccc12", "growth": "39.8% (inactive)"}
{"smiles": "S=C=Nc1ccc(N2CCOCC2)cc1", "growth": "93.2% (inactive)"}
{"smiles": "C[n+]1ccccc1C[n+]1ccccc1", "growth": "98.9% (inactive)"}
{"smiles": "Oc1c(Cl)cc(Cl)cc1C=NCC1CCC(CN=Cc2cc(Cl)cc(Cl)c2O)CC1", "note": "(stereo not given)", "growth": "124% (inactive)"}
{"smiles": "O=C(c1ccccc1)C(Br)[N+](=O)[O-]", "note": "(stereo not given)", "growth": "106% (inactive)"}
{"smiles": "O=C1C=CC(=O)N1c1ccc(O)cc1", "growth": "103% (inactive)"}
{"smiles": "Cc1nn(CCO)c(C)c1N=[N+]([O-])c1c(C)nn(CCO)c1C", "growth": "-46.9% (active)"}
{"smiles": "Oc1ccc(Cl)cc1C(c1cc(Cl)ccc1O)C(Cl)(Cl)Cl", "growth": "77.5% (inactive)"}
{"smiles": "Cn1c(COC(=O)NC2CCCCC2)c(COC(=O)NC2CCCCC2)c2ccc3cc(Cl)c(Cl)cc3c21", "growth": "-93.7% [100 µM] (active)"}
{"smiles": "CCC(C)(O)Cc1ccc(Cl)cc1", "note": "(stereo not given)", "growth": "97.6% (inactive)"}
{"smiles": "c1ccc(-c2cccc(-c3ccccn3)n2)nc1", "growth": "32.9% (inactive)"}
{"smiles": "O=C(/C(Cl)=N/O)c1ccc(-c2ccccc2)cc1", "growth": "106% (inactive)"}
{"smiles": "NCC(=O)NC(CC(=O)O)C(=O)O", "note": "(stereo not given) (H-Gly-[ξD]-OH)", "growth": "97.7% (inactive)"}
{"smiles": "CC(C)(C)c1ccc(CCO)cc1", "growth": "93.7% (inactive)"}
{"smiles": "CCOc1ccc(NC(=O)/C(=N\\N)C(C(=O)OC)c2nc3ccc(Cl)cc3[nH]c2=O)cc1", "note": "(stereo not given)", "growth": "128% [100 µM] (inactive) and 85.6% [100 µM] (inactive)"}
{"smiles": "CCCCC(C=O)(C=C=C(C)C)CC", "note": "(stereo not given)", "growth": "104% (inactive)"}
{"smiles": "CCCCCCCCCCCC(=O)OC(C)C(=O)NCCCC", "note": "(stereo not given)", "growth": "90.8% (inactive)"}
{"smiles": "O=C1C=CC(O)=CC1=P(c1ccccc1)(c1ccccc1)c1ccccc1", "growth": "96.3% (inactive)"}
{"smiles": "OC(c1cc(-c2ccc(Cl)cc2)nc2c(Cl)cccc12)C1CCCCN1", "note": "(stereo not given)", "growth": "-75.9% (active)"}
{"smiles": "CCOc1cc2c(cc1O)/C(=N\\OC)C[C@@H]1[C@@H]2CC[C@]2(C)[C@@H](O)CC[C@@H]12", "growth": "-12.5% [100 µM] (active) and -99.5% [100 µM] (active)"}
{"smiles": "CN(C)c1ccc(/C=C/c2sc3ccc4ccccc4c3[n+]2C)cc1", "growth": "-42.1% (active)"}
{"smiles": "CCN(CC)CCNC(Cc1ccccc1)c1ccc(OCc2ccccc2)cc1", "note": "(stereo not given)", "growth": "64% (inactive)"}
